Source: PubChem
LASV entry inh: qHTS for Inhibitors of binding or entry into cells for Lassa Virus; Lassa virus pseudotype entry inhibition, cell reporter; Potency, µM (titrated, usually from 37.9 µM), hits mostly inhibitors; 1.2% of 300,000 active; AID 540256, 2011; calls by dose curve; tested in HEK293 cells; further: nearly all actives have a fitted effect of over 50% in size
Marburg entry inh: qHTS for inhibitors of binding or entry into cells for Marburg Virus. Marburg virus pseudotyped entry inhibition, cell reporter. Potency, µM (series often up to 37.8 µM), usual class: inhibitors. 1.8% of 300,000 active. AID 540276, 2011; calls by dose curve; tested in HEK293 cells
CHX counter: Cycloheximide Counterscreen for Small Molecule Inhibitors of Shiga Toxin; 12% of 300,000 active; max response, %; AID 2314, 2010; cell reporter, cycloheximide protein synthesis inhibition counterscreen; in the data active means max response mostly above about 13%, no sharp cut-off; inactive means mostly below about 14%; further: read at 38.3 µM for the half of the compounds with a filed dose
Vaccinia mCherry: qHTS for Stage-Specific Inhibitors of Vaccinia Orthopoxvirus: mCherry Reporter Primary qHTS; Vaccinia virus mCherry reporter infection, fluorescence; Potency, µM (doses to about 36.5 µM), usual class: inhibitors; 0.63% of 310,000 active; AID 720579, 2013; calls by dose curve; tested in A549 cells; further: nearly all actives have a fitted effect of over 35% in size
VACV Venus inh: qHTS for Stage-Specific Inhibitors of Vaccinia Orthopoxvirus: Venus Reporter Primary qHTS; Potency, µM (series often up to 36.5 µM), hits mostly inhibitors; Vaccinia virus Venus reporter expression, fluorescence; 0.46% of 330,000 active; calls by dose curve; tested in A549 cells; further: nearly all actives have a fitted effect of over 30% in size
Shiga toxin inh: A qHTS for Small Molecule Inhibitors of Shiga Toxin. Vero cells, Shiga toxin protein synthesis inhibition reporter. inhibition, % at 38.7 µM. 9.2% of 290,000 active; in the data active means inhibition mostly above about 28%, no sharp cut-off; inactive means mostly below about 43%
Of the large screens only hits and unclear results are named; the others gave an inactive call. Only a selection was taken, and hits are over-represented in it overall.

N#C/C(=N\Nc1ccccc1)C(=N)N1CCCCCC1	CHX counter 38, Shiga toxin inh 71 (no result: LASV entry inh, Marburg entry inh, Vaccinia mCherry, VACV Venus inh)
CCCNC(=O)OCc1cccnc1Sc1ccc(C)cc1	LASV entry inh 10µM, Marburg entry inh inconclusive, CHX counter 31, Shiga toxin inh 98
Nc1c(C(=O)c2ccccc2)oc2ccc([N+](=O)[O-])cc12	CHX counter 26, Shiga toxin inh 41 (no result: LASV entry inh, Marburg entry inh, Vaccinia mCherry, VACV Venus inh)
Cc1ccnc(NC2(C(F)(F)F)N=C3SCCN3C2=O)c1 (stereo unspecified)	Marburg entry inh inconclusive
O=C(Cc1noc2ccccc12)Nc1ccc2ccccc2c1	Marburg entry inh inconclusive, CHX counter 32, Shiga toxin inh 69 (no result: Vaccinia mCherry, VACV Venus inh)
O=C(NCCc1ccccc1)Nc1ccc(Cl)cc1	Marburg entry inh inconclusive, CHX counter 45.8, Shiga toxin inh 46.0
Cc1ccc2nc(NC(=O)COC(=O)c3ccncc3)sc2c1	Marburg entry inh inconclusive, CHX counter 34.7, Shiga toxin inh 65.8
Cc1cc(=O)[nH]c(N/N=C/c2c(C)nn(-c3ccc(F)cc3)c2Cl)n1	none
CCCCN(C)c1c(C)nc2ccc(C(=O)N(C)Cc3ccco3)cn12	none (no result: LASV entry inh, Marburg entry inh, CHX counter, Shiga toxin inh)
O=C(CC(c1ccco1)S(=O)(=O)c1ccccc1)c1ccccc1 (stereo unspecified)	LASV entry inh inconclusive, CHX counter 42, Shiga toxin inh 110
Cc1ccc(/C=N/N2CCN(c3ccc(Cl)cc3)CC2)o1	none (no result: Vaccinia mCherry)
Clc1ccc(-c2nnc(-c3ccccc3)o2)cn1	CHX counter 11
Cc1nc2c(-c3ccc(F)cc3)c(C)nn2c(C)c1CCC(=O)NCc1cccc(Cl)c1	none (no result: CHX counter, Shiga toxin inh)
Cc1ccc(C(=O)Nc2ccc3c(c2)OCO3)o1	CHX counter 31, Shiga toxin inh 68
Cc1onc(-c2ccccc2)c1C(=O)N/N=C/c1cn(C)c2ccccc12	none
Cc1cccc(OCc2nc3ccccc3c(=O)n2N)c1	LASV entry inh inconclusive, Marburg entry inh inconclusive, CHX counter 47
Cc1ccc(-c2nn3c(=O)c(C)nnc3s2)cc1	Marburg entry inh inconclusive, CHX counter 27
CSc1ccc(NC(=O)c2cccnc2)cc1C#N	Shiga toxin inh 51
O=C(/C=C\c1ccccc1)NC1CC(=O)N(c2ccccc2)C1 (stereo unspecified)	none (no result: Marburg entry inh, CHX counter, Shiga toxin inh)
CC(/C=N/N1CCN(Cc2ccccc2)CC1)=C\c1ccccc1	CHX counter 25
O=C(CN1C(=O)COc2ccc(S(=O)(=O)N3CCCC3)cc21)N1CCN(c2ccccc2F)CC1	LASV entry inh inconclusive (no result: CHX counter, Shiga toxin inh)
COc1cc(C(Nc2ccccn2)c2c(NC(=O)c3ccco3)sc(C)c2C)cc(OC)c1OC (stereo unspecified)	CHX counter 29, Shiga toxin inh 76 (no result: Vaccinia mCherry, VACV Venus inh)
CCC(C)(C)NC(=O)C(c1ccc(F)cc1)N(Cc1cccc(OC)c1)C(=O)c1cnccn1 (stereo unspecified)	none
OC1(c2cccc(C(F)(F)F)c2)CCN(c2ncnc3c2[nH]c2ccc(F)cc23)CC1	LASV entry inh 14µM, Marburg entry inh 4µM, VACV Venus inh 11µM (no result: Vaccinia mCherry)
COc1ccc(N2C(=O)[C@@H]3C[C@H]2CN3Cc2cccn2-c2ccc(Cl)cn2)c(C)c1	none (no result: LASV entry inh, Marburg entry inh, CHX counter, Shiga toxin inh)
O=C(N[C@H](c1ccccc1)C1CCCC=C1c1ccccc1)C(F)(F)F (stereo partly specified)	none (no result: LASV entry inh, CHX counter, Vaccinia mCherry, VACV Venus inh, Shiga toxin inh)
COc1cc(-c2nc(-c3cccnc3)no2)cc(OC)c1OC	none
O=C(OCC(=O)N1CCN(C(=O)c2ccco2)CC1)c1ccccc1	CHX counter 29, Shiga toxin inh 78
N#CC(C#N)=CNc1cccnc1	none (no result: LASV entry inh, Marburg entry inh, Vaccinia mCherry, VACV Venus inh)
CC(C)[C@H](NC(=O)OCc1ccccc1)C(=O)OCc1cc(=O)oc2cc(O)ccc12	LASV entry inh inconclusive
COc1cccc(CNc2ccc(S(N)(=O)=O)cc2)c1OC	none
CCCc1cc(C(=O)Nc2c(C)nn(Cc3ccc(C)cc3)c2C)no1	Marburg entry inh inconclusive (no result: CHX counter, Shiga toxin inh)
CC(C)(C)Cc1nnc(NC(=O)CCC2CCCCC2)s1	none
COc1ccc2c(Cl)c(C(N)=O)sc2c1	CHX counter 20
CN(CC(=O)NCCc1ccc(S(N)(=O)=O)cc1)CC(=O)Nc1ccc(Cl)c(C(F)(F)F)c1	Marburg entry inh inconclusive (no result: CHX counter, Shiga toxin inh)
